An excerpt weighted towards active compounds, which were near 9% of everything screened.
HPGD block: HPGD (human) dehydrogenase inhibition; actives 4.3% (n = 150,000); purified HPGD, NADH fluorescence kinetic, PGE2 substrate; AID 894; Potency, µM, without a hit: top-dose activity change, negative = inhibition, actives largely listed as inhibitors; note: potency is the fitted concentration of half-maximal effect
Target sequence (P15428 whole entry, looked up): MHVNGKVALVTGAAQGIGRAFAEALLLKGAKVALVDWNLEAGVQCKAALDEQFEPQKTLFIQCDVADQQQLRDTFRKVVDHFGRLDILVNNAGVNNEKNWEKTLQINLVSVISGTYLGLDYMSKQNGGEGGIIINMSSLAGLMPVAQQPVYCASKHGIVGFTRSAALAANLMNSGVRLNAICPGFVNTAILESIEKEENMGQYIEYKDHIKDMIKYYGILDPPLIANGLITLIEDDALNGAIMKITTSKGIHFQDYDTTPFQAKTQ
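NADH formation kinetics: reaction with 30 uM PGE2 and 1 mM NAD+ (final), 20 nM enzyme, Tris-HCl pH 8 with Tween 20, after 15 min compound preincubation at room temperature. Fluorescence change, last versus first of five reads.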
ALDH1A1 block: inhibitors of human aldehyde dehydrogenase 1A1. Purified ALDH1A1, NADH fluorescence, propionaldehyde substrate. Potency, µM (titrated, usually from 75.3 µM), without a hit: top-dose activity, negative = inhibition, most hits filed as inhibitors. actives 7.3% (n = 220,000). AID 1030;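 note: potency is the fitted concentration of half-maximal effect; plate controls were no enzyme wells and a reference inhibitor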
IMPase inh: IMPase inhibition in cells; AID 901; CHO-M1 cells, IP1 accumulation, HTRF TR-FRET ratio; inhibition (IP1 accumulation), % at 46.1 µM; P97697; 120,000 tested, under 10 active; active = well fitted curve in the direction sought with a large enough effect in the signal ratio, not every such curve was filed as active; inconclusive = small, poorly fitted or top-dose-only effect, or a change in a side signal; inactive = no such curve, though single readings can be large or run the other way; the % refers to the signal ratio;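 note: cells stimulated with carbachol in lithium chloride buffer; plate controls were DMSO basal wells for no effect and reference inhibitor wells for full effect; higher means more IMPase inhibition seen as more IP1 and lower FRET ratio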
Target sequence (P97697 whole entry, looked up): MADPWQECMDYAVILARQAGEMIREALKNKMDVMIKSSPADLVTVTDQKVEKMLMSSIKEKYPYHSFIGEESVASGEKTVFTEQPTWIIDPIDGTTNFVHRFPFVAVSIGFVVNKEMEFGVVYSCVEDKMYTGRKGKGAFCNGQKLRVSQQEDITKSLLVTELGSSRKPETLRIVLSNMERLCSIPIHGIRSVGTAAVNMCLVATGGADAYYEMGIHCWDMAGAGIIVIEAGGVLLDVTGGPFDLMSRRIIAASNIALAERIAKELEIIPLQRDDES
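CHO-M1 cells (CHO stably expressing M1 receptor), compound up to 46 uM final, stimulated with carbachol (50 uM as added) in buffer with 50mM LiCl, pH 7.4, 30 min at 37C. Cytosolic IP1 read by TR-FRET; AC50 from Hill fits.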
Numbers without * were called inactive; [ ] = remark or other dose. Unless noted, calls come from the whole dose curve; as a rule, active = well fitted inhibition curve with a large enough effect (not every such curve was filed as active); inconclusive = small, poorly fitted or top-dose-only effect, or another doubt; inactive = no such curve, though single readings can be large or run the other way. Unless noted, % is set by controls: 0 for no effect and ±100 for the full control effect.

`CCOc1ccccc1NC(=O)C(OC(=O)c1ccc(O)cc1)c1ccccc1` (stereo not drawn) gave HPGD block -10%, ALDH1A1 block 7.9µM* and IMPase inh 4.
`Cc1nc([N+](=O)[O-])nn1C12CC3CC(CC(Cl)(C3)C1)C2` gave HPGD block 1%, ALDH1A1 block 13% and IMPase inh 2.
`Cc1ccc(C(CC(=O)N2CCOCC2)c2ccco2)cc1` (stereo not drawn) gave HPGD block 20µM*, ALDH1A1 block inconclusive and IMPase inh -5.
`Cc1cc(C)n(-c2nc3c(c(=O)[nH]c(=O)n3C)n2CC(O)COc2ccccc2C)n1` (stereo not drawn) gave HPGD block -16%, ALDH1A1 block -2% and IMPase inh -2.
For CSc1ncnc2c1ncn2[C@@H]1O[C@@H](CO)[C@H](O)O[C@@H]1O the results were HPGD block -3% and ALDH1A1 block 8%[13.5 µM].
For NC(=O)C1(NC(=O)[C@@H]2CC3(CC(c4cccc(NC(=O)[C@@H]5CCC(=O)N5)c4)=NO3)CN2C(=O)c2cnccn2)CC1 (stereo partly drawn) the results were HPGD block -13%, ALDH1A1 block 22µM* and IMPase inh 9.
`CC(=O)Nc1ccc(NC(=O)CC2Sc3ccccc3NC2=O)cc1` (stereo not drawn) gave IMPase inh 1.
FC(F)Sc1ccc(NC(=S)NC2CCCC2)cc1 was read as ALDH1A1 block 7%.
For COc1ccccc1-n1c(SCC(=O)NCc2ccc3c(c2)OCO3)nc2cc([N+](=O)[O-])ccc21 the results were HPGD block -18% and ALDH1A1 block 1.1µM*.
CCNc1ncc2nc(-c3ccc(Cl)cc3)c(=O)n(-c3ccccc3)c2n1 was read as HPGD block inconclusive and ALDH1A1 block -7%.
CCOc1cc(/C=N/NC(=O)C(C)Sc2ccccn2)ccc1O (stereo not drawn) was read as HPGD block -7%, ALDH1A1 block -3% and IMPase inh 4.
For COc1cc(NC(=O)Cc2cccs2)c(C(=O)O)cc1OC the results were ALDH1A1 block 2%.
Screening O=C(NCCCN1CCOCC1)c1ccc(Br)cc1 returned HPGD block -10%, ALDH1A1 block 0% and IMPase inh 9.
NC(N)=NS(=O)(=O)c1ccc(NC(=S)NC(=O)c2sc3ccccc3c2Cl)cc1 was read as HPGD block -7% and ALDH1A1 block inconclusive.
Screening COc1ccc(Cl)cc1NC(=S)N1CCN(C(=O)c2ccco2)CC1 returned HPGD block -8%, ALDH1A1 block inconclusive and IMPase inh 1.
For COC(=O)c1ccc(Cl)cc1NC(=O)/C=C/c1ccc(C)o1 the results were HPGD block inconclusive and ALDH1A1 block 20µM*.
Screening O=[N+]([O-])c1ccc(N/N=C/c2cn(Cc3ccc(F)cc3)c3ccccc23)nc1 returned HPGD block -21%, ALDH1A1 block 18µM* and IMPase inh 0.
For CC1CN(Cc2csc(-c3ccc(Cl)cc3)n2)CC(C)O1 (stereo not drawn) the results were ALDH1A1 block 16µM*.
`CCC(=O)Nc1cc(-c2nn(C)c(=O)c3ccccc23)ccc1N1CCOCC1` gave HPGD block -12%, ALDH1A1 block inconclusive and IMPase inh 7.
`Cc1ccc(/C=N/NC(=O)Cc2cccn2C)s1` gave HPGD block 7.1µM* and ALDH1A1 block 3%.
`Cc1ccc(-c2nnc(SCc3nc4ccccc4[nH]3)n2Cc2ccco2)cc1` gave HPGD block -29%, ALDH1A1 block 16µM* and IMPase inh 4.
Screening COC(=O)CCS(=O)(=O)c1nc(-c2ccccc2)cc(C(F)(F)F)n1 returned HPGD block 28µM*, ALDH1A1 block 3% and IMPase inh 20.
`COc1cc2c(cc1OC)C(CC#N)=NC(C)(C)C2` gave HPGD block -11%, ALDH1A1 block 2µM* and IMPase inh 4.
Screening Cc1ccc2cn[nH]c2c1NC(=S)NC(=O)c1ccccc1 returned HPGD block -16%, ALDH1A1 block inconclusive and IMPase inh 1.
`O=S(=O)(NC(=S)NC1CCCCC1)c1ccc(Br)cc1` gave ALDH1A1 block 25µM*.
CCOc1cc(CNc2ncc(-c3ccc(OC)cc3)n2C)ccc1O was read as HPGD block -7%, ALDH1A1 block 14µM* and IMPase inh -4.
Screening Cc1nnc(SCc2nnc(-c3cccs3)o2)n1C returned ALDH1A1 block -2%.
`COc1ccc(C/C(C)=N/NC(=O)c2ccc(Cl)cc2)cc1` gave ALDH1A1 block 7.1µM*.
`O=c1c(-c2ccc(F)cc2)nc2cnc(Nc3ccccc3)nc2n1C[C@H]1CCCO1` gave ALDH1A1 block 25%.
CCn1c(=O)n(CC(=O)N(C)Cc2ccccc2)c(=O)c2ccccc21 was read as HPGD block -17%, ALDH1A1 block inconclusive and IMPase inh -2.
Screening O=C(O)[C@@H]1[C@@H](C(=O)NCc2cccnc2)[C@@H]2C=C[C@@H]1O2 returned HPGD block -13% and ALDH1A1 block 3%[13.5 µM].
For Cc1ccc(C(=O)O)cc1 the results were HPGD block -12% and ALDH1A1 block inconclusive.
COc1ccccc1NS(=O)(=O)c1cc(NC(=O)CCC2CCCC2)ccc1N1CCOCC1 was read as ALDH1A1 block 16µM*.
Screening CN(C)CCN(C(=O)c1ccc(Br)s1)c1nc2cc3c(cc2s1)OCCO3 returned ALDH1A1 block 7%.
CCC(=O)N(Cc1ccc(S(N)(=O)=O)cc1)C1CC(=O)N(c2ccc(OC)cc2)C1=O (stereo not drawn) was read as HPGD block -10%, ALDH1A1 block inconclusive and IMPase inh 6[1.84 µM].
`C/C(CC(=O)NC1C2CC3CC(C2)CC1C3)=N\NC(=O)Cc1cccs1` (stereo not drawn) gave HPGD block -13% and ALDH1A1 block -5%.
For COc1cccc([C@@H]2Oc3ccc(OC)cc3C(=O)[C@H]2OC(=O)NS(=O)(=O)c2ccc(F)cc2)c1 the results were HPGD block -17% and ALDH1A1 block 3%.
Screening COc1ccc2nc(C)cc(SCC(=O)N/N=C/c3ccc(O)cc3O)c2c1 returned HPGD block -21% and ALDH1A1 block 25µM*.
O=C(O)/C=C/C(=O)NC1CC1 was read as ALDH1A1 block 3%.
`O=C(Nc1ccccc1C(=O)O)c1cccc(S(=O)(=O)N2CCCC2)c1` gave IMPase inh -7.
`CC(=O)OCC1OC(C#Cc2ccc(Br)cc2)C=CC1OC(C)=O` (stereo not drawn) gave ALDH1A1 block -5%[13.5 µM].
For O=C(O)c1ccccc1 the results were HPGD block -5% and ALDH1A1 block -1%.
Screening Cn1ccnc1SCC(=O)Nc1ccc2c(c1)OC(F)(F)O2 returned ALDH1A1 block 0%.
For CCc1nc2ccc(F)cc2c(C(=O)NC2CCCCC2C)c1C (stereo not drawn) the results were HPGD block -8%, ALDH1A1 block -2% and IMPase inh 1.
Screening Cc1ccc2nc(-c3ccc(NC(=O)CN4C(=O)c5ccccc5C4=O)cc3)sc2c1 returned HPGD block inconclusive, ALDH1A1 block inconclusive and IMPase inh -10.
O=C(Cc1cn2ccsc2n1)Nc1nc2c(s1)CN(Cc1ccccc1)CC2 was read as HPGD block -9%, ALDH1A1 block 10µM* and IMPase inh 0.

From PubChem BioAssay
